Wee1 stabilizer = Wee1 degradation inhibitors, primary screen, cell-based, HeLa, Wee1K328M-luciferase, luminescence; 220,000 compounds, 1.2% hits; AID 1321, 2008; Wee1-like protein kinase (Homo sapiens), P30291; HeLa Luc-Wee1K328M stability; 100% = proteasome inhibitor MG132 effect; reporter increase, % at 5 µM;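 active = activation above the mean of all tested compounds plus 3 SD, set per screening run, cut at about 8.8% in these data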;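 note: cells exposed to compound for 20 h before luminescence read; 0% = DMSO alone and 100% = MG132 at 30 µM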
Target sequence (P30291 whole entry K328M): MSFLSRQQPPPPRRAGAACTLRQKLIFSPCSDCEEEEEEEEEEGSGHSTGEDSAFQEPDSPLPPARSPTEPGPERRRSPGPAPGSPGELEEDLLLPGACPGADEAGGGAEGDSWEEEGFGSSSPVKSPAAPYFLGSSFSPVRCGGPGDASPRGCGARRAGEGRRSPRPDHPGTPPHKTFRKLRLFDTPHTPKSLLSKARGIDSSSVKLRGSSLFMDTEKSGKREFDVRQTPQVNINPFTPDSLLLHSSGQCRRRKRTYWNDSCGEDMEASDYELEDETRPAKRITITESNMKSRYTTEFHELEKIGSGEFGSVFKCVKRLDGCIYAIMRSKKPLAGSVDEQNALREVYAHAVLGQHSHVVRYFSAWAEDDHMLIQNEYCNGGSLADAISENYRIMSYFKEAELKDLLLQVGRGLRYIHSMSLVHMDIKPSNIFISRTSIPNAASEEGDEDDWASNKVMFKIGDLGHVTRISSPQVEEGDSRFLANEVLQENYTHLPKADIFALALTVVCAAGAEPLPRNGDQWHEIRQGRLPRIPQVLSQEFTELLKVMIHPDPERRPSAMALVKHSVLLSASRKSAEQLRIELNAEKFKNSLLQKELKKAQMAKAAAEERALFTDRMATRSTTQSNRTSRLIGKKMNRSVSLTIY
aSyn 5UTR inh = MLPCN primary screen, SNCA 5' untranslated region; alpha-synuclein 5'UTR reporter, inhibitor activity; inhibition, % (tested at 7.5 µM); 300,000 compounds, 0.82% hits; AID 1813, 2009; in the data active = inhibition above about 60%; inconclusive = no clear call, values can overlap the other calls;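 note: H4 neuroglioblastoma cells stably carrying SNCA 5'UTR luciferase fusion; 0% = DMSO wells and 100% = positive control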
Platelet DG rel = inhibitors of platelet dense granule secretion, primary screen, cell-based, MLPCN, human platelets | human platelet-rich plasma, SFLLRN dense granule ATP release, luminescence | inhibition, %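 (compounds screened at 7.5 µM in platelet-rich plasma)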 | 300,000 compounds, 0.22% hits | AID 1663, 2009;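 active = mean replicate score, as percent of positive control, at or above 50; inconclusive = mean below 50 but at least one replicate at or above 50; inactive = mean and every replicate below 50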
KLF5 inh = KLF5 expression inhibitors, primary screen, DLD-1 cells, luminescence; DLD-1 KLF5 promoter-luciferase reporter; inhibition, % at 5 µM; 290,000 compounds, 0.23% hits; AID 1700, 2009;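 active = inhibition above a per-plate limit of that plate's mean compound inhibition plus 3 SD, cut at about 60% in these data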;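 note: 0% = DMSO wells and 100% = LY294002 at 200 µM; higher means less KLF5 promoter-driven luciferase light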
HIF act = HIF pathway transcriptional activators, primary screen, cell-based, U2OS HRE-luciferase, luminescence; AID 1910, 2009; 300,000 compounds, 0.32% hits; activation, % at 7.5 µM (by protocol); U2OS HRE-luciferase reporter; normalized: DMSO 0%, desferrioxamine 100%;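 active = mean activation of at least 10% of the iron chelator positive control signal, with at least half of replicates also reaching 10%; inconclusive = mean and replicate majority disagree about reaching 10%; inactive = mean and most replicates under 10%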
KLF5 confirm = KLF5 expression inhibitors, confirmation, DLD-1 cells, luminescence; shares compounds with KLF5 inh; DLD-1 KLF5 promoter firefly luciferase reporter; inhibition, % at 4 µM; 610 compounds, 79% hits; AID 1834, 2009;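 active = inhibition above a set limit taken from the earlier primary screen, cut at about 63% in these data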;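 note: 0% = DMSO wells and 100% = LY294002 at 200 µM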
IEC-6 tox trip = cytotoxicity in rat IEC-6 cells, cytotoxicity control for KLF5 inhibitor project, cell-based, luminescence, triplicate. IEC-6 rat intestinal cells, viability luminescence. inhibition, % at 4 µM. shares compounds with KLF5 inh. 610 compounds, 56% hits; in the data active = inhibition above about 23%;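 note: cells exposed to compounds for 48 hours before viability read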
* = called active by the depositor; u = inconclusive; x = not tested or not shown. Most compounds without a hit are left out; they make up all but 2.1% or so of the library.

SMILES	Wee1 stabilizer	aSyn 5UTR inh	Platelet DG rel	KLF5 inh	HIF act	KLF5 confirm	IEC-6 tox trip
CC(=O)NC(c1ccc2ccccc2c1)c1ccc2cccnc2c1O (centres undefined)	x	57	-9	77*	90*	87*	79*
Oc1c(C(Nc2nccs2)c2ccc(C(F)(F)F)cc2)ccc2cccnc12 (centres undefined)	-2	55	0	62*	58*	84*	57*
CCOc1ccc(Nc2cc(C)nc(-n3nc(C)cc3C)n2)cc1	-3	63*	x	81*	0	81*	56*
Cc1cccc(N2CC(C(=O)Nc3ccc4c(c3)OCCO4)CC2=O)c1C (centres undefined)	x	-16	5	7	-1	x	x
CC(C)(C)C(=O)Nc1ccc(NC(=O)c2ccco2)nc1	x	102*	18	94*	-5	102*	9
S=C(Nc1ccccc1)Nc1ccc2cn[nH]c2c1	-1	-75	-2	-189	2	x	x
COc1cc(-c2noc(C)c2C#Cc2ccccn2)cc(OC)c1OC	x	86*	14	62*	0	71*	61*
O=C(Nc1ccccc1)Oc1cccc(Br)c1	-3	-33	9	-29	3	x	x
O=C(NCCc1ccccc1)c1coc(=O)c(Br)c1	x	-77	8	-3	4	x	x
CCC1N=C(SC)NC(C)=C1C(=O)c1ccccc1 (centres undefined)	0	-8	3	-12	0	x	x
CC(NC(=O)c1ccc(OC2CCN(Cc3ccccn3)CC2)cc1)c1nccs1 (centres undefined)	x	2	18	-15	1	x	x
N#CCNC1CC(=O)N(c2ccccc2)C1=O (centres undefined)	x	-2	0	-35	-1	x	x
Cc1cccc(N(C(=O)Nc2ccc(Cl)cc2)C2=NCC(C)S2)n1 (centres undefined)	-2	-60	-1	-20	2	x	x
COC(=O)Cc1c(C(=O)OC)nnn1-c1ccc(OC)cc1	-1	10	-10	11	0	x	x
COc1ccc(CN(C(=O)/C=C/C(=O)c2ccc(OC)cc2O)C(C(=O)NC2CCCCC2)c2ccncc2)cc1 (centres undefined)	-1	13	11	7	0	x	x
CCC1CCCCN1CCCNC(=O)c1ccc2c(c1)N(Cc1ccc(F)cc1)C(=O)c1ccccc1S2=O (centres undefined)	x	-51	0	-28	0	x	x
COc1ccc2c(c1)C(C)=CC(C)(C)N2S(=O)(=O)c1ccc(NC(C)=O)cc1	x	71*	-3	81*	-5	88*	59*
Cc1ccc(/C=N/NC(=O)c2c(-c3ccccc3)noc2C)c(O)c1	x	30	2	66*	18*	63*	23*
Cc1cccc2sc(N(CCCN(C)C)C(=O)CN3C(=O)c4ccccc4C3=O)nc12	1	-15	-1	-22	x	x	x
COc1cc(C(=O)N2CCN(c3cccc(C)c3C)CC2)cc(OC)c1OC	-3	u	3	72*	1	75*	59*
COc1cc2c(cc1OC)C(C)N(C(=O)Nc1cc(C)cc(C)c1)CC2 (centres undefined)	x	-38	-4	63*	2	80*	55*
CCN(CC)S(=O)(=O)c1ccc(N/N=C/c2ccc(O)cc2O)nc1	4	90*	5	72*	117*	81*	9
Cc1c(/C(O)=C2/C(=O)C(=O)N(CCN3CCOCC3)C2c2ccccn2)cnn1-c1ccccc1 (centres undefined)	-5	-1	1	69*	-3	36	4
COc1cc(-c2noc(C)c2/C=C/c2ccc(N)cc2)cc(OC)c1OC	x	104*	-1	66*	3	91*	73*
Nn1c(COc2ccccc2F)nnc1SCC(=O)NC1CCCCC1	x	9	-1	x	0	x	x
SMILES	Wee1 stabilizer	aSyn 5UTR inh	Platelet DG rel	KLF5 inh	HIF act	KLF5 confirm	IEC-6 tox trip
CCc1ccc(OCCOCC(O)CN(CCO)CCO)cc1 (centres undefined)	-1	-4	0	-4	0	x	x
CCC1OC2(C)OC(=N)C1(C#N)C(C#N)(C#N)C2c1ccccc1 (centres undefined)	0	13	0	-14	1	x	x
O=C(Nc1nccs1)c1cc2c(s1)CCCCC2	-3	72*	31	75*	-1	70*	-1
C/C(=N\OCc1cccc(C(=O)O)c1)c1ccc(Cl)cc1	-1	104*	-4	64*	-1	51	-1
CN(C)c1ccc(/C=C/c2nc3ccccc3c(=O)[nH]2)cc1	x	87*	37	99*	1	94*	2
CCC(=O)N(C1=C(NC)C(=O)c2ccccc2C1=O)C(C)C	-4	-1	-2	76*	0	15	4
CC1Sc2ccc(S(=O)(=O)NCCc3ccc(Cl)cc3)cc2NC1=O (centres undefined)	x	-3	6	-6	0	x	x
COc1ccc(OC)c(Nc2cc(-c3ccccc3)nc(N)n2)c1	0	68*	x	65*	0	71*	58*
COc1ccc(C(=O)/C=C/Nc2ccc(S(=O)(=O)Nc3nc(C)cc(C)n3)cc2)cc1OC	-1	26	5	-2	-1	x	x
CC(C)(C)c1ccc(S(=O)(=O)N2CCN(C(=O)C3CCC3)CC2)cc1	x	9	-8	-16	0	x	x
CCOc1ccc(/C=N/Nc2ccc(Cl)nn2)c(O)c1	x	34	8	82*	1	31	-2
COc1cccc(-n2cnc3scc(-c4cccs4)c3c2=O)c1	-1	21	1	-15	0	x	x
COC(=O)Nc1nc(-c2ccccc2)c(C(=O)c2ccc(Cl)cc2)s1	1	94*	-4	62*	0	85*	67*
Cc1cc(-n2c(C)cc(C(=O)CN3C(=O)NC4(CCCC4)C3=O)c2C)no1	5	-22	-2	-21	1	x	x
Cc1ccnc(NC(=O)c2ccccc2NC(=O)c2ccc(Cl)cc2Cl)c1	x	69*	4	67*	1	69*	49*
CN1C(=O)C(=O)/C(=C(/O)c2ccccc2)C1c1ccc([N+](=O)[O-])cc1 (centres undefined)	x	14	7	-31	-2	x	x
COc1ccccc1-c1nnc2sc(-c3ccc(N(C)C)cc3)nn12	1	99*	-4	72*	0	91*	72*
O=C(Nc1nc2ccccc2[nH]1)c1ccccc1	3	54	49	-36	-1	x	x
CCCC(=O)NC(c1ccc(C)cc1)c1ccc2cccnc2c1O (centres undefined)	x	58	14	99*	125*	87*	75*

Screens as filed in PubChem.
